Results from PubChem BioAssay (EPA / NIEHS).
Records with an inconclusive call do not appear. Some compounds were tested as several samples or in several runs, with calls that do not always agree. Active and inactive are the calls of the source. Rule for the calls, unless noted: active = hit-call score of the fitted dose curve at least 0.9, where 1 is the maximum; inactive = score below 0.9.

How the values were obtained:
[1] = ATG_M_06_TRANS: Attagene TRANS-FACTORIAL HepG2 Assay for M06 Transcription Factor (Internal Marker) (AID 2282983; active = hit-call score of the fitted dose curve at least 0.9, where 1 is the maximum;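 note: reporter transcript level by RT-PCR then capillary electrophoresis fluorescence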); conditions: HepG2 Attagene TRANS M06 internal marker reporter
In short: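 Measured by capillary electrophoresis of fluorescently labelled RT-PCR products, this endpoint reflects reporter mRNA in HepG2 cells harbouring exogenous NR-GAL4 reporter constructs after 24 h exposure, with DMSO as baseline.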

[2] = biological target: Transcriptional activator Myb (Homo sapiens) (UniProt P10242); experiment: ATG_Myb_CIS: Attagene CIS-FACTORIAL HepG2 Assay for human Myeloblastosis (Myb) Proto-Oncogene Transcription Factor (AID 2282986); conditions: HepG2 Attagene CIS-FACTORIAL Myb reporter transcription; actives raise or lower the signal
Sequence of Transcriptional activator Myb (Homo sapiens) (P10242 whole entry, looked up): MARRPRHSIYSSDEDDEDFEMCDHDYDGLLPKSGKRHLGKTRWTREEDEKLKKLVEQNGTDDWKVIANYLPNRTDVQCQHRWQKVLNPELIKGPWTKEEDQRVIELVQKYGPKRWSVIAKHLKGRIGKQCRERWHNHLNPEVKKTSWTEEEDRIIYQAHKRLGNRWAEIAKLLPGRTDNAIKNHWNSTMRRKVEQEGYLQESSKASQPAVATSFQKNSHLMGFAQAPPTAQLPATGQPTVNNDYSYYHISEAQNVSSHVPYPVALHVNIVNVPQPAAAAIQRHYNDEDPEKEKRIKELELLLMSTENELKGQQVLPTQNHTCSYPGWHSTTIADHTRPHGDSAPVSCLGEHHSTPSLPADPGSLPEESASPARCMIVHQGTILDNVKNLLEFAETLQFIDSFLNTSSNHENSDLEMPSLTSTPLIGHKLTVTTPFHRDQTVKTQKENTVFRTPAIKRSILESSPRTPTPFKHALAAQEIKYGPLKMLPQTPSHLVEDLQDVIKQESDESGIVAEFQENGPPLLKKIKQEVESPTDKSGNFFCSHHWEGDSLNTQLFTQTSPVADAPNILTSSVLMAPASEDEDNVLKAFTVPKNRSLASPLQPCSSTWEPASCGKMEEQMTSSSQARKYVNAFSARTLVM
In short: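 Using HepG2 liver cells bearing transiently transfected cis-promoter reporter constructs, the assay measures induction or loss of reporter mRNA after 24 hours of dosing. Detection used fluorescently labeled RT-PCR products separated by capillary electrophoresis.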

[3] = biological target: Nuclear respiratory factor 1 (Homo sapiens) (UniProt Q16656); experiment: ATG_NRF1_CIS: Attagene CIS-FACTORIAL HepG2 Assay for human Nuclear Respiratory Factor 1 (NRF1) Orphan Gene (AID 2282987); conditions: HepG2 NRF1 cis-element reporter, Attagene multiplex; actives raise or lower the signal
Sequence of Nuclear respiratory factor 1 (Homo sapiens) (Q16656 whole entry, looked up): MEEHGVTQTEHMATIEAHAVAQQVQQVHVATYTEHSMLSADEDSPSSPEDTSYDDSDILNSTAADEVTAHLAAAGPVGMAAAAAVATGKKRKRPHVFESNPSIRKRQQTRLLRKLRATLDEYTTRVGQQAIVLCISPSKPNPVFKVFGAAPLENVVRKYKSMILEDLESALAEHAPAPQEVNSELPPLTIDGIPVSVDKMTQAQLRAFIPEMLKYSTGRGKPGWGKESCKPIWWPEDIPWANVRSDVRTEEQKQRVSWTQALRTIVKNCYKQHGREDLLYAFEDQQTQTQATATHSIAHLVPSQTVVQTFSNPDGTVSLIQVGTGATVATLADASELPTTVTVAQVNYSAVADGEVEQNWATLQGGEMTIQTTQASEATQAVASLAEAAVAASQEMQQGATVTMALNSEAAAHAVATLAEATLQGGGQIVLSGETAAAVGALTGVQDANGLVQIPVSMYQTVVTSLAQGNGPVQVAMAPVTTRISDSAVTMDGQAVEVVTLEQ
In short: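 Reporter mRNA induction or loss in HepG2 cells after 24 h dosing; cis-regulated reporter constructs report endogenous transcription-factor activity. Quantified by RT-PCR/capillary electrophoresis fluorescence, DMSO-referenced.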

[4] = ATG_NFI_CIS: Attagene CIS-FACTORIAL HepG2 Assay for human Nuclear Factor I (NFI) (AID 2282989); conditions: HepG2 cis-regulatory reporter, NFI response element transcription; actives raise or lower the signal
In short: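 Reporter transcription driven by endogenous transcription factors in HepG2 cells; 24 h treatment. Quantitation by labelled RT-PCR fragments on capillary electrophoresis, gain- or loss-of-signal relative to DMSO.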

[5] = biological target: Myc proto-oncogene protein (Homo sapiens) (UniProt P01106); experiment: ATG_Myc_CIS: Attagene CIS-FACTORIAL HepG2 Assay for human Myelocytomatosis (Myc) Proto-Oncogene Transcription Factor (AID 2282990); conditions: HepG2, Attagene cis-reporter transcription factor activity; actives raise or lower the signal
Sequence of Myc proto-oncogene protein (Homo sapiens) (P01106 whole entry, looked up, the tested form may be a part): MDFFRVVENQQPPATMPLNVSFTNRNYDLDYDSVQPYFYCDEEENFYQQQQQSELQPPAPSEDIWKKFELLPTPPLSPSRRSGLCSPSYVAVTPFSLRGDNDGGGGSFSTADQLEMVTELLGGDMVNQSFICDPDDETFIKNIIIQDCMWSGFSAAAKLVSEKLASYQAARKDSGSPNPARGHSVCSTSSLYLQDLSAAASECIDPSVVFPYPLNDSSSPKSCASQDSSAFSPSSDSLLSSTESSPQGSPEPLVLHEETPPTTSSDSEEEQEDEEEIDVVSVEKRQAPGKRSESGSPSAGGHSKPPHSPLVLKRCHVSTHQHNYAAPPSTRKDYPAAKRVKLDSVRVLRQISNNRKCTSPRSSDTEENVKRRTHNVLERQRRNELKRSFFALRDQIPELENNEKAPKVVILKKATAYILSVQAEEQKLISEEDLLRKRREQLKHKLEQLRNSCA
In short: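 Fluorescence intensity of reporter-specific cDNA fragments, separated by capillary electrophoresis, gives the signal. Transfected HepG2 cells carrying cis-promoter reporter constructs are incubated with compound for 24 h; DMSO serves as baseline.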

[6] = ATG_NF_kB_CIS: Attagene CIS-FACTORIAL HepG2 Assay for human Nuclear Factor Kappa B (NF-kB) (AID 2282991); conditions: HepG2 Attagene cis-factorial NF-kB reporter mRNA; actives raise or lower the signal
In short: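 DMSO served as negative control and baseline for bidirectional curve fitting. Transiently transfected HepG2 cells were dosed for 24 h, then reporter transcripts were measured by RT-PCR with capillary electrophoresis detection.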

[7] = ATG_NRF2_ARE_CIS: Attagene CIS-FACTORIAL HepG2 Assay for human Nuclear Factor Erythroid 2 Related Factor 2 (NFR2) response to Antioxidant Response Elements (ARE) (AID 2282992); conditions: HepG2 Attagene ARE/NRF2 reporter, transcription factor activity; actives raise or lower the signal;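 for AC50: reporter mRNA level measured by RT-PCR and capillary electrophoresis fluorescence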
In short: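 HepG2 cells transiently transfected with multiplexed cis-regulated reporter transcription units measure endogenous transcription factor activity. Reporter mRNA at 24 h is quantified by RT-PCR, fluorescent labelling and capillary electrophoresis, with bidirectional fitting relative to DMSO.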

[8] = ATG_Oct_MLP_CIS: Attagene CIS-FACTORIAL HepG2 Assay for human Octamer-Binding Transcription Factor (Oct) (AID 2282993); conditions: HepG2 Attagene cis-factorial Oct reporter, mRNA; actives raise or lower the signal
In short: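 Transfected HepG2 cells, 24 h treatment. Reporter mRNA quantified by RT-PCR–capillary electrophoresis; bidirectional fitting against DMSO.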

[9] = biological target: Cellular tumor antigen p53 (Homo sapiens) (UniProt P04637); experiment: ATG_p53_CIS: Attagene CIS-FACTORIAL HepG2 Assay for human p53 Transcription Factor (AID 2282994); conditions: HepG2 p53 cis-element reporter, Attagene mRNA; actives raise or lower the signal
Sequence of Cellular tumor antigen p53 (Homo sapiens) (P04637 whole entry, looked up): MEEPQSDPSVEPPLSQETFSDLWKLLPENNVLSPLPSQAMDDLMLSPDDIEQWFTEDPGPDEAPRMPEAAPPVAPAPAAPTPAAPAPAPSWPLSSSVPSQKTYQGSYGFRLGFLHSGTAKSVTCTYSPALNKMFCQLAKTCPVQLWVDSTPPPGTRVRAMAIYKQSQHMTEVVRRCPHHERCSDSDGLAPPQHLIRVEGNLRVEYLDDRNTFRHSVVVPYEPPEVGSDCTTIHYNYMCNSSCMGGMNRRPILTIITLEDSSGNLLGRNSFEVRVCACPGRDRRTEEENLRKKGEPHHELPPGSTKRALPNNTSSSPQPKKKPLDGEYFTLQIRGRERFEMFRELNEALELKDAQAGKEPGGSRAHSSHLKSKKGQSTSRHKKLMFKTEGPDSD
In short: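 HepG2 cells transiently transfected with multiplexed cis-regulated reporter transcription units read endogenous TF activity. After 24 h compound exposure, reporter mRNA was quantified by RT-PCR, fluorescent labelling, HpaI digestion and capillary electrophoresis; bidirectional fits versus DMSO baseline.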

[10] = BSK_3C_TissueFactor: BioMAP Diversity Plus: 3C Assay for Tissue Factor Biomarker Activity (AID 2282997); conditions: BioMAP 3C HUVEC, tissue factor biomarker readout; actives raise or lower the signal
In short: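 Values derive from bidirectional curve fitting against DMSO of Tissue Factor ELISA signals, taken 24 h after dosing primary human umbilical vein endothelial cells.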

[11] = BSK_3C_uPAR: BioMAP Diversity Plus: 3C Assay for Urokinase-type plasminogen activator receptor (uPAR) Biomarker Activity (AID 2282998); conditions: BioMAP 3C HUVEC, uPAR biomarker ELISA; actives raise or lower the signal
In short: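 Readout: ELISA for surface uPAR. System: human umbilical vein endothelial primary cells, 24 h after chemical exposure. Analysis: bidirectional fit, DMSO baseline.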

[12] = BSK_3C_VCAM1: BioMAP Diversity Plus: 3C Assay for Vascular cell adhesion molecule 1 (VCAM1) Biomarker Activity (AID 2282999); conditions: BioMAP 3C HUVEC, VCAM1 ELISA, cytokine-stimulated; actives raise or lower the signal
In short: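 Human umbilical vein endothelial cells (3C system), biomarker read by ELISA 24 h after dosing; bidirectional fit against DMSO baseline. Cytotoxicity tracked by SRB total-protein staining in parallel cultures at biomarker time.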

[13] = BSK_4H_Eotaxin3: BioMAP Diversity Plus: 4H Assay for Eotaxin 3 Biomarker Activity (AID 2283000); conditions: primary human endothelial cells (HUVEC); actives raise or lower the signal;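 for outcome: CCL26 protein level quantified by ELISA in parallel with SRB cytotoxicity check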
In short: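 Endothelial primary cells (human umbilical vein) exposed to compound for 24 h. ELISA detection of Eotaxin-3.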

[14] = biological target: Glucocorticoid receptor (Homo sapiens) (UniProt P04150); experiment: ATG_GR_TRANS: Attagene TRANS-FACTORIAL HepG2 Assay for human Glucocorticoid Receptor (GR) (AID 2282978; active = hit-call score of the fitted dose curve at least 0.9, where 1 is the maximum;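 note: activators score as hits since higher reporter transcript over DMSO is fitted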); conditions: HepG2 Attagene TRANS GR reporter, mRNA transcription
Sequence of Glucocorticoid receptor (Homo sapiens) (P04150 whole entry, looked up, the tested form may be a part): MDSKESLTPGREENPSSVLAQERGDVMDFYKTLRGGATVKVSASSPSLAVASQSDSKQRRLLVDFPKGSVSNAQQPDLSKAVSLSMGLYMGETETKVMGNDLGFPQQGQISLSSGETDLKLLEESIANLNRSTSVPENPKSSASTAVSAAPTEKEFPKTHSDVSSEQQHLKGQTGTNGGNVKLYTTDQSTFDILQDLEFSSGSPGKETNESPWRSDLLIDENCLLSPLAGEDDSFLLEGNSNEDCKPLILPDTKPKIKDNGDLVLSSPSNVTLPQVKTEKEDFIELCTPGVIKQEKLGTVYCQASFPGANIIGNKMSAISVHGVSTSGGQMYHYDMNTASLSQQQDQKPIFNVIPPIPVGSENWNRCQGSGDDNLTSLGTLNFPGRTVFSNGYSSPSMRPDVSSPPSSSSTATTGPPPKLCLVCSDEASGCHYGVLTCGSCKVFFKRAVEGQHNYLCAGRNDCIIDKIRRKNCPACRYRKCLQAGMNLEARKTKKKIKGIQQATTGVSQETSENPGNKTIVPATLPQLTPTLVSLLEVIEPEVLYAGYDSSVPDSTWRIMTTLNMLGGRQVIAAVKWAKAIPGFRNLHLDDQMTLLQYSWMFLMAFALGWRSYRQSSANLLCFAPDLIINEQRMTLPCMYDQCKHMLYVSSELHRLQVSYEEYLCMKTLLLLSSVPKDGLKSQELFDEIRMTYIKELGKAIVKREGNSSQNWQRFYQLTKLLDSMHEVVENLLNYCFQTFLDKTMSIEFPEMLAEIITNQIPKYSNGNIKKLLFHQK
In short: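 Transiently transfected HepG2 cells express chimeric NR-GAL4 proteins acting on GAL4-UAS reporter units. Compounds are applied for 24 h. mRNA induction over DMSO is measured by capillary electrophoresis.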

[15] = biological target: Oxysterols receptor LXR-alpha (Homo sapiens) (UniProt Q13133); experiment: ATG_LXRa_TRANS: Attagene TRANS-FACTORIAL HepG2 Assay for human Liver X Receptor alpha (LXRa) (AID 2282980; active = hit-call score of the fitted dose curve at least 0.9, where 1 is the maximum); conditions: HepG2 Attagene TRANS reporter, LXRa transactivation
Sequence of Oxysterols receptor LXR-alpha (Homo sapiens) (Q13133 whole entry, looked up): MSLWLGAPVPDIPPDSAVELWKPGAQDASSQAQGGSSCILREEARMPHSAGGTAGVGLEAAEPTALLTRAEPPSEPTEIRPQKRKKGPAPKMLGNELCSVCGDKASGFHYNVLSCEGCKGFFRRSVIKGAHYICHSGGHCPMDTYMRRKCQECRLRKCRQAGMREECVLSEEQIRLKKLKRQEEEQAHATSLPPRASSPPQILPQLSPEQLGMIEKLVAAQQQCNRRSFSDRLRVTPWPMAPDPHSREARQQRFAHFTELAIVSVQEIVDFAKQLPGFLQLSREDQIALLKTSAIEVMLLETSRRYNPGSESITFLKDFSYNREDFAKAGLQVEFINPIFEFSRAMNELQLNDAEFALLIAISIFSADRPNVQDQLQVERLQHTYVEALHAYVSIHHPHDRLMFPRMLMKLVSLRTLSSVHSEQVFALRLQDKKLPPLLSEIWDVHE
In short: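 Transient HepG2 transfectants, 24 h dosing, RT-PCR/CE mRNA reporter quantitation; gain-of-signal vs DMSO.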

[16] = biological target: Hepatocyte nuclear factor 4-alpha (Homo sapiens) (UniProt P41235); experiment: ATG_HNF4a_TRANS: Attagene TRANS-FACTORIAL HepG2 Assay for human Hepatocyte Nuclear Factor 4 alpha (HNF4a) (AID 2282982; active = hit-call score of the fitted dose curve at least 0.9, where 1 is the maximum); conditions: HepG2 HNF4a transactivation reporter, mRNA readout
Sequence of Hepatocyte nuclear factor 4-alpha (Homo sapiens) (P41235 whole entry, looked up, the tested form may be a part): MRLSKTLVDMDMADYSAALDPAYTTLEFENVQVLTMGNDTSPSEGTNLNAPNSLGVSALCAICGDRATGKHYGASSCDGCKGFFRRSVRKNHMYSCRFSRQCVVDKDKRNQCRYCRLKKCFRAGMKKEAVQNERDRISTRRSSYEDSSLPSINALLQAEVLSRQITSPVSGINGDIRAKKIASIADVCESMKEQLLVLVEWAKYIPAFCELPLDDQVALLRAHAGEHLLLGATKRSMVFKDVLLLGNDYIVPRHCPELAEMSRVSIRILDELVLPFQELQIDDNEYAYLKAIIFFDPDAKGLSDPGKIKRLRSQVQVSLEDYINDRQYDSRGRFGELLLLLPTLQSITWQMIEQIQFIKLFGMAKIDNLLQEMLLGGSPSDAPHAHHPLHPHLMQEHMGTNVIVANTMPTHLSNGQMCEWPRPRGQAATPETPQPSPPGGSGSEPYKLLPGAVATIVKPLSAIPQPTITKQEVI
In short: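 HepG2 cells transiently transfected with HNF4a-Gal4 chimera and GAL4-UAS reporter units, dosed for 24 h. Reporter mRNA measured by RT-PCR, fluorescent primer extension and capillary electrophoresis; gain-of-signal fitted relative to DMSO.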

[17] = ATG_M_32_TRANS: Attagene TRANS-FACTORIAL HepG2 Assay for M32 Transcription Factor (Internal Marker) (AID 2282984; active = hit-call score of the fitted dose curve at least 0.9, where 1 is the maximum;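 note: transcript level of a background control reporter unit measured by RT-PCR and capillary electrophoresis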); conditions: HepG2 Attagene TRANS M32 internal marker reporter
In short: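 HepG2 cells transiently transfected with GAL4-UAS reporter units, dosed for 24 hours. Reporter mRNA quantified by RT-PCR, 6-FAM labelling, HpaI digestion and capillary electrophoresis; internal-marker signal fitted upward relative to DMSO.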

[18] = biological target: Bile acid receptor (Homo sapiens) (UniProt Q96RI1); experiment: ATG_FXR_TRANS: Attagene TRANS-FACTORIAL HepG2 Assay for Farnesoid X Receptor (FXR) (AID 2282979; active = hit-call score of the fitted dose curve at least 0.9, where 1 is the maximum;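 note: hits raise reporter mRNA above DMSO so AC50 marks FXR activation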); conditions: HepG2 Attagene TRANS FXR-GAL4 reporter transcription
Sequence of Bile acid receptor (Homo sapiens) (Q96RI1 whole entry, looked up, the tested form may be a part): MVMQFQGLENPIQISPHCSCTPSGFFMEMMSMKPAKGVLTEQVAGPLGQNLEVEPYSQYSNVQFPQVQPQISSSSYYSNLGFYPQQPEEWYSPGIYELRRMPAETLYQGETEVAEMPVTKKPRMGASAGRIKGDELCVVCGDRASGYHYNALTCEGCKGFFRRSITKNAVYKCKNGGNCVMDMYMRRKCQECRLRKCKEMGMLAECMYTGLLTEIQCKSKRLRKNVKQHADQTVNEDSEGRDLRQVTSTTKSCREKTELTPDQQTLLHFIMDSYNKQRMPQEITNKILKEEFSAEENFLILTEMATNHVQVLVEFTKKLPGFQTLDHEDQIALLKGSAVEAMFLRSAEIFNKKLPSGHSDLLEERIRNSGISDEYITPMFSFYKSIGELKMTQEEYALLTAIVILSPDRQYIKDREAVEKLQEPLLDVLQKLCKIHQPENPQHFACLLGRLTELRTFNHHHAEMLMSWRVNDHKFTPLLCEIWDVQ
In short: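 Chimeric FXR-GAL4 activity in transiently transfected human HepG2 liver cells is scored as induction of reporter mRNA after 24 h of dosing. Detection uses RT-PCR with fluorescent labelling and capillary electrophoresis, with DMSO serving as baseline.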

[19] = biological target: Oxysterols receptor LXR-beta (Homo sapiens) (UniProt P55055); experiment: ATG_LXRb_TRANS: Attagene TRANS-FACTORIAL HepG2 Assay for human Liver X Receptor beta (LXRb) (AID 2282981; active = hit-call score of the fitted dose curve at least 0.9, where 1 is the maximum); conditions: HepG2 Attagene TRANS GAL4-LXRb reporter, mRNA
Sequence of Oxysterols receptor LXR-beta (Homo sapiens) (P55055 whole entry, looked up, the tested form may be a part): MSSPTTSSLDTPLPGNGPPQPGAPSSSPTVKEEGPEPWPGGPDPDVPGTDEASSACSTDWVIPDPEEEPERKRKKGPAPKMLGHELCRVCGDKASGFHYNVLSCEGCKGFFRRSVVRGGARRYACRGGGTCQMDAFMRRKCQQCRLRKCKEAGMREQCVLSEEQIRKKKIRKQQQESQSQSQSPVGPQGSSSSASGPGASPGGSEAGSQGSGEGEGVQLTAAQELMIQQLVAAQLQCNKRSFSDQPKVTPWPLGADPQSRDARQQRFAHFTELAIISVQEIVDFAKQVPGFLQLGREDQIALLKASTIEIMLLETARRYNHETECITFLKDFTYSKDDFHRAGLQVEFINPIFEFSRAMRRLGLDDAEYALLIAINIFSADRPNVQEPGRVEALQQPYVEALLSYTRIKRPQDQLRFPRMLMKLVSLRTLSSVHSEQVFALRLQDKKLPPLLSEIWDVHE
In short: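 HepG2 cells transiently transfected with GAL4-UAS reporter units for chimeric NR-Gal4 proteins, dosed for 24 h. Reporter transcripts measured by RT-PCR and capillary electrophoresis; gain-of-signal fitting relative to DMSO.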

[20] = biological target: Nuclear receptor subfamily 4 group A member 2 (Homo sapiens) (UniProt P43354); experiment: ATG_NURR1_TRANS: Attagene TRANS-FACTORIAL HepG2 Assay for human Nuclear Receptor Related Protein 1 (NURR1) (AID 2282985; active = hit-call score of the fitted dose curve at least 0.9, where 1 is the maximum); conditions: HepG2 Attagene TRANS reporter, mRNA readout
In short: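 HepG2 cells transiently transfected with NURR1-Gal4 chimera and GAL4-UAS reporter units; after 24 hr compound exposure, reporter mRNA quantified by RT-PCR and capillary electrophoresis; gain of signal fitted against DMSO.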

O=c1ccc2ccccc2o1
outcome [1]: inactive
outcome [2]: inactive
outcome [3]: inactive
outcome [4]: inactive
outcome [5]: inactive
outcome [6]: inactive
outcome [7]: inactive
outcome [8]: inactive
outcome [9]: inactive
outcome [10]: inactive
outcome [11]: inactive
outcome [12]: inactive
outcome [13]: inactive

CC1=CC(=O)/C(=C(/C)O)C(=O)O1
outcome [14]: inactive
outcome [15]: inactive
outcome [16]: inactive
outcome [1]: inactive
outcome [2]: inactive
outcome [3]: inactive
outcome [4]: inactive
outcome [5]: inactive
outcome [7]: inactive
outcome [8]: inactive
outcome [9]: inactive
outcome [10]: inactive
outcome [11]: inactive
outcome [12]: inactive
outcome [13]: inactive

CCCCCCCCCC(=O)O
outcome [14]: inactive
outcome [16]: inactive
outcome [1]: inactive
outcome [17]: inactive
outcome [2]: inactive
outcome [3]: inactive
outcome [4]: inactive
outcome [5]: inactive
AC50 [6]: 104 µM (active)
outcome [6]: inactive
outcome [7]: inactive
outcome [8]: inactive
outcome [9]: inactive
outcome [10]: inactive
outcome [11]: inactive
outcome [12]: inactive
outcome [13]: inactive

Cc1cccc2ccccc12
outcome [18]: inactive
outcome [19]: inactive
outcome [16]: inactive
outcome [1]: inactive
outcome [17]: inactive
outcome [20]: inactive
outcome [2]: inactive
outcome [3]: inactive
outcome [4]: inactive
outcome [5]: inactive
outcome [6]: inactive
outcome [7]: inactive
outcome [8]: inactive
outcome [9]: inactive
outcome [11]: inactive
outcome [12]: inactive
outcome [13]: inactive

CN(C)c1ccc(C(=C2C=CC(=[N+](C)C)C=C2)c2ccc(N(C)C)cc2)cc1
outcome [17]: inactive
outcome [2]: inactive
outcome [3]: inactive
outcome [4]: inactive
outcome [5]: inactive
AC50 [7]: 2.43 µM (active)
outcome [8]: inactive
AC50 [9]: 1.08 µM (active)
AC50 [10]: 5.5 µM (active)
AC50 [11]: 0.778 µM (active)
AC50 [12]: 5.56 µM (active)
AC50 [13]: 1.17 µM (active)

O=C1c2ccccc2C(=O)N1CCc1noc(-c2ccc(CN3CCCCCC3)s2)n1
outcome [18]: inactive
outcome [16]: inactive
outcome [1]: inactive
outcome [17]: inactive
outcome [2]: inactive
outcome [3]: inactive
outcome [4]: inactive
outcome [5]: inactive
outcome [6]: inactive
AC50 [7]: 23.1 µM (active)
outcome [8]: inactive
outcome [9]: inactive
outcome [10]: inactive
outcome [11]: inactive
outcome [12]: inactive
outcome [13]: inactive
